The values that follow come from PubChem BioAssay.

Calls of active or inactive are those of the source.

In test [1] the test system is Plasmodium falciparum Sir2 (PF13_0152, Sir2A). Kind of test: Plasmodium falciparum Sir2A binding compounds – biochemical, small-molecule microarray, 635 nm fluorescence, primary screen (AID 1098).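 Further: score merges spot fluorescence intensity with its signal-to-noise ratio.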 The following applies: fluorescence 635 nm, higher = more signal.
The nature of test [2]: probe aDKK1 binding to arrayed compounds – biochemical, biotinylated probe, 635/667 nm fluorescence, primary screen (AID 1099).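 Further: score merges 667nm spot fluorescence with signal to noise across triplicate slides; reference of the scale not given here.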 The note with it: small-molecule microarray, higher = more signal.
Test [3] is described as follows: probe aCHRDL2 binding to arrayed compounds – biochemical, biotinylated probe, 635/667 nm fluorescence, primary screen (AID 1100). The note with it: small-molecule microarray, higher = more signal.
A short description of test [4]: change in splice reporter luminescence, either direction, cell-based, HEK293, spliceosome inhibition project, primary screen (AID 1101).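 Further: HEK293 cells carrying a splicing-competent luciferase reporter gene; test concentration not given here.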 The note with it: HEK293 splicing luciferase reporter, 24 h, higher = more signal, called active from +8 up or from −8 down.
In test [5] the target is Fibroblast growth factor 10 (Homo sapiens) (UniProt O15520). As to the kind of experiment: compounds binding fibroblast growth factor 10 – biochemical, small-molecule microarray, 635 nm fluorescence, primary screen (AID 1102). The note with it: FGF10 binding, fluorescence 635 nm, higher = more signal.
Chain of Fibroblast growth factor 10 (Homo sapiens) (O15520 whole entry, looked up): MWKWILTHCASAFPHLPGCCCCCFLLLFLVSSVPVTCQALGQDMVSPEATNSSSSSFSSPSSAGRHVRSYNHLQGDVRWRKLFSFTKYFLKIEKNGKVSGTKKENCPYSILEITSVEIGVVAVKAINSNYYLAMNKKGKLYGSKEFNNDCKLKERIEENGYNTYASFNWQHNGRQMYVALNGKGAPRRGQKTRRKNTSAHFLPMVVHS
Test [6] has as its system glycogen synthase kinase-3 (GSK3A per assay name; protocol says GSK3B). Kind of test: compounds binding glycogen synthase kinase-3 – biochemical, small-molecule microarray, 635 nm fluorescence, GSK3A, primary screen (AID 1103). Further: the record names both GSK3A and GSK3B. The following applies: fluorescence 635 nm, higher = more signal.
Test [7] addresses Epidermal growth factor receptor (Homo sapiens) (UniProt P00533). As to the kind of experiment: compounds binding epidermal growth factor receptor – biochemical, small-molecule microarray, 635 nm fluorescence, primary screen (AID 1104).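 Further: score merges 667 nm emission intensity with spot signal to noise over triplicate slides.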 The note with it: EGFR binding, higher = more signal.
For test [8], the target named is Follistatin-related protein 3 (Homo sapiens) (UniProt O95633). Kind of test: compounds binding follistatin-related protein 3 – biochemical, small-molecule microarray, 635 nm fluorescence, primary screen (AID 1105).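 Further: score merges emission near 667 nm and signal to noise per printed spot across three slides.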 The following applies: FSTL3 binding, higher = more signal.
Chain of Follistatin-related protein 3 (Homo sapiens) (O95633 whole entry, looked up): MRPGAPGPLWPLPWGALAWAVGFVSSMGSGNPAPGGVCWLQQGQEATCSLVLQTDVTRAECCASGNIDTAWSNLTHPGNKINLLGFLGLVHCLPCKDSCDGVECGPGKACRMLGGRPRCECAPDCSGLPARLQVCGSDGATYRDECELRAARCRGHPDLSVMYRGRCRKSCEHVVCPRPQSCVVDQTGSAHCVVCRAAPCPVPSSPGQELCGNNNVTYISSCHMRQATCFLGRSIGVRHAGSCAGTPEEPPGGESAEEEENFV
For test [9], the target named is Dickkopf-related protein 1 (Homo sapiens) (UniProt O94907). Kind of test: small molecules binding DKK1 protein – biochemical, small-molecule microarray, 635 nm fluorescence scan, primary screen (AID 1106).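 Further: score merges emission near 667 nm with signal to noise over three replicate slides.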 The following applies: higher = more signal.
Chain of Dickkopf-related protein 1 (Homo sapiens) (O94907 whole entry, looked up): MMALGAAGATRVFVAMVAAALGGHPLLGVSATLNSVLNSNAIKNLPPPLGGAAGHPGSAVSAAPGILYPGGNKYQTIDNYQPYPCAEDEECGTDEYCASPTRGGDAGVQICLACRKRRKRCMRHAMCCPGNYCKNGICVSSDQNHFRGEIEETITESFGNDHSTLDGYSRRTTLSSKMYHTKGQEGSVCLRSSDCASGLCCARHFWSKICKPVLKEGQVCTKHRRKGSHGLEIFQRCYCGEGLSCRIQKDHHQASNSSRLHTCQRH
The subject of test [10] is Inhibin beta A chain (activin A). Kind of test: small molecules binding activin A – biochemical, small-molecule microarray, 635 nm fluorescence scan, primary screen (AID 1107).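 Further: mouse activin A protein probed at 4.33 µg/mL on printed slides; score merges bound-protein fluorescence near 667 nm with spot signal-to-noise.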 The note with it: INHBA, higher = more signal.

Chain of Epidermal growth factor receptor (Homo sapiens) (P00533 whole entry, looked up): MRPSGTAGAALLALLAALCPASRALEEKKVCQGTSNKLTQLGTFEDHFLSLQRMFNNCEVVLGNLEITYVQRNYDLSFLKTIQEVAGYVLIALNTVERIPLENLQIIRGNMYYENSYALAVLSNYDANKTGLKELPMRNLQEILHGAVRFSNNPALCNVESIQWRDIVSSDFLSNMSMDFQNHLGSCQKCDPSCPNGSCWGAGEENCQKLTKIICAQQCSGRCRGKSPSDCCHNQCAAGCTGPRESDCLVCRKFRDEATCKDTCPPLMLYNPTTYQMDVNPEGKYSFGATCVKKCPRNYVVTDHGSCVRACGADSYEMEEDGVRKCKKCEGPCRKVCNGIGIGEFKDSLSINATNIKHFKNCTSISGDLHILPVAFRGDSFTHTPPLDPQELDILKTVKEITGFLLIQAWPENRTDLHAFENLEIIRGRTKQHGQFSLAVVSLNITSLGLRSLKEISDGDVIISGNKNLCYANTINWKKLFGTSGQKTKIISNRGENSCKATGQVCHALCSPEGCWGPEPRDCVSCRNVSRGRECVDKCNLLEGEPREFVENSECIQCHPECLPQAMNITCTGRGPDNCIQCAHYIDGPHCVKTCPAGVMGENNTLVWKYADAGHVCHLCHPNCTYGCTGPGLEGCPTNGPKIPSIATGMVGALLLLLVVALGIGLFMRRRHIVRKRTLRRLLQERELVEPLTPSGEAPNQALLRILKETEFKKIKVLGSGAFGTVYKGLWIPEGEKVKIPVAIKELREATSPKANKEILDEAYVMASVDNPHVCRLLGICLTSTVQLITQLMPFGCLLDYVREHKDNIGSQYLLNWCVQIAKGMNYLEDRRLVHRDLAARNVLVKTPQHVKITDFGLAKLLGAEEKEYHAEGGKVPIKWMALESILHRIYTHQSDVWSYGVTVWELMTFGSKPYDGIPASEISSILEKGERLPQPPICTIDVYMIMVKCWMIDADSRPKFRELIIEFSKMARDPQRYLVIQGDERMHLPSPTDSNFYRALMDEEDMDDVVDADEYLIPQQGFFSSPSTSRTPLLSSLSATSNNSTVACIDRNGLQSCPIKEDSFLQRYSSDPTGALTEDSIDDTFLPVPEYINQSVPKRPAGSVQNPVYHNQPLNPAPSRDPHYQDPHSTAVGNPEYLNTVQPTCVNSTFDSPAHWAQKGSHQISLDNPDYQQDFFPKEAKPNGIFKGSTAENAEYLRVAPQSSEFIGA

Consider `CCCCC(=C=CC[C@@H](O)c1cccc(OCCO)c1)C[C@@H](O)COCc1ccccc1`, for which the composite z-score in test [1] was 0.377; in test [2], -0.17; in test [3], -0.325; in test [5] it was 0.483; in test [6], 0.0702; in [7] it was -1.35. Besides, the composite z-score in [8] was -0.526; in test [9], -0.274; in test [10] it was 0.211. The z-score in test [4] was -1.21 (inactive).
For `COCCOC(=O)N1C(=O)[C@@]2(c3cc(C#CCC(C(=O)OC)C(=O)OC)ccc31)[C@H](C(N)=O)[C@H]1C(=O)O[C@H](c3ccccc3)[C@H](c3ccccc3)N1[C@@H]2c1ccc(OCCO)cc1`, the composite z-score in [1] was determined as 1.13; in [2] it was 0.271; in test [3], 0.25; in test [5] it was 1.11; in test [6], 1.31; in test [7], 0.776. The composite z-score is 1.01 in test [8], 0.614 in [9] and 0.444 in [10]. Further, in test [4], the z-score was -0.517 (inactive).
For the molecule `CCCC[C@H]1OB(O)C[C@H]2C1=C(COC)C[C@H]1C(=O)C=CC(=O)[C@H]12`, the composite z-score in test [1] was 0.351; in test [2], -0.177; in test [3] it was -0.461; in test [5] it was 0.6; in test [6] it was 0.385; in test [7], 0.645. Also, the composite z-score was found to be 1.07 in [8], 0.717 in [9] and 1.21 in [10]. Further, the z-score in [4] was 0.635 (inactive).
As for `O=C1NC(=O)C2C1C=CC(C(O)c1cccc(O)c1)N2Nc1ccc(Cl)cc1Cl` (stereo not given), the composite z-score in test [1] was -0.195; in [2] it was 0.454; in [3], 0.815; in test [5], 0.0046; in [6] it was -0.607; in [7], -0.531. For the same molecule, the composite z-score is -0.358 in test [8], -0.555 in [9] and 0.519 in test [10]. Moreover, the z-score in test [4] is 1.16 (inactive).
As for `CCCCNC(=O)c1ccc(C#C[Si](C)(C)C)c(OC(C)=O)c1`, the composite z-score in [1] was -0.0653; in test [2] it was -0.31; in test [3], -0.509; in test [5], 0.458; in [6], 0.419; in [7], 0.315. Further, the figures for the composite z-score in test [8], in test [9] and in [10] were 0.384, 0.374 and 0.58, respectively. Also, the z-score in test [4] is -0.176 (inactive).
Turning to `Cc1c(NC(=O)/C(C#N)=C/c2ccc(Cl)cc2)c(=O)n(-c2ccccc2)n1C`, the composite z-score was 0.878 in test [1]; -0.115 in test [2]; 0.1 in test [3]; 0.938 in test [5]; 0.0624 in test [6]; 0.324 in test [7]. The composite z-score turned out to be 0.371 in test [8], 0.101 in test [9] and 0.311 in test [10]. Besides, in test [4], the z-score was -0.0648 (inactive).
Take `C=CCC(OC(C)=O)[C@@H]1[C@@H](N(Cc2ccc(-c3cccc(C(F)(F)F)c3)o2)C(=O)c2cccc3ccccc23)c2cc(OCCCO)ccc2N1C(=O)c1ccc2ccccc2c1` (stereo not given in full): the composite z-score was 0.542 in test [1]; 0.0086 in test [2]; 0.256 in test [3]; 0.119 in [5]; -1.08 in test [6]; 0.142 in test [7]. Moreover, the composite z-score in test [8] amounted to 0.317; in [9] it was 0.289; in test [10] it was 1.2. Moreover, the z-score in test [4] is -0.874 (inactive).
Regarding `CN(C)C(=O)[C@]1(Cc2ccccc2CN=[N+]=[N-])N=C(c2ccc(OCCCO)cc2)O[C@@H]1c1ccccc1N=[N+]=[N-]`, the composite z-score in test [1] was 1.18; in [2], 0.805; in test [3], 0.884; in [5] it was 0.939; in test [6], 0.631; in test [7], -0.205. For the same molecule, the composite z-score in test [8] was 0.264; in [9] it was -0.0994; in [10], 0.814. Moreover, the z-score in test [4] is -1.27 (inactive).
Turning to `COc1ccc(C(O)C2C=CC3C(=O)N(C)C(=O)C3N2Nc2ccc([N+](=O)[O-])cc2[N+](=O)[O-])cc1OCc1ccccc1` (stereo not given), the composite z-score in [1] is 0.994; in test [2] it was 1.23; in test [3] it was 1.24; in test [5] it was 0.895; in [6], 0.858; in test [7], 0.0333. The composite z-score in [8] was 0.84; in test [9], -0.508; in [10], 0.718. Besides, in [4], the z-score was 1.16 (inactive).
For the molecule `NCCCC[C@@H]1NC(=O)[C@H]2C[C@@H](C(=O)NCc3ccc(F)cc3)[C@@H](c3ccc(O)cc3)N2C1=O`, the composite z-score came out at 1.6 in test [1]; 0.831 in test [2]; 1.07 in test [3]; 0.186 in test [5]; 1.33 in [6]; 0.117 in test [7]. Moreover, the composite z-score amounted to 1 in test [8], 0.496 in test [9] and 1.2 in test [10]. For the same molecule, in test [4], the z-score is 0.374 (inactive).
In the case of `[N-]=[N+]=NCc1ccccc1[C@@H]1OC(c2ccc(OCCCO)cc2)=N[C@]1(Cc1ccccc1)C(=O)NCc1ccccc1`, the composite z-score in test [1] was 0.869; in test [2], -0.0406; in test [3], 0.996; in [5], 0.769; in [6], 0.113; in test [7] it was 0.131. For the same molecule, the composite z-score in test [8] is 0.529; in test [9] it was -0.154; in test [10] it was 0.656. The z-score in test [4] is -1.29 (inactive).
